A selection: hits, their analogues and other compounds. The true share with any hit is near 15%.
ELG1 DNA repair – ELG1-dependent DNA repair inhibition; hit rate 2.3% among 330,000; HEK293T ELG1-luciferase reporter, luminescence, 16 h; DNA damage induced by 5-fluorouridine; AID 504467; Potency, µM (series often up to 46.1 µM), inactives show at the highest dose activity change, negative = inhibition, actives largely listed as inhibitors; note: nearly all actives have a fitted effect of over 55% in size
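DMSO vehicle served as the neutral condition. Each well held 2,000 cells given 5-fluorouridine plus compound; after 16 hr at 37 °C/5% CO2, ONE-Glo was added and luciferase measured 30 min later.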
RORgamma inh – inhibitors of mouse ROR gamma transcriptional activity | P51450 | Drosophila S2 Gal4-RORgamma UAS-luciferase reporter, 20 h | Potency, µM (top dose mostly 53.6 µM), for the others: at the top dose activity change, negative = inhibition, actives largely listed as inhibitors | hit rate 5.4% among 310,000; note: nearly all actives have a fitted effect of over 60% in size
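ROR gamma transcriptional activity was tracked as Gal4-UAS luciferase output in stably transfected Drosophila Schneider cells, with compound added 1 hr before 700 uM copper sulfate induction and a 20 hr ambient-temperature incubation.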
12-LOX inh – ALOX12 (human) lipoxygenase inhibition; P18054; purified 12hLO, xylenol orange hydroperoxide absorbance; Potency, µM (titrated, usually from 108 µM), for the others: top-dose activity change, negative = inhibition, actives largely listed as inhibitors; hit rate 1.1% among 580,000
Target sequence (P18054 whole entry, looked up): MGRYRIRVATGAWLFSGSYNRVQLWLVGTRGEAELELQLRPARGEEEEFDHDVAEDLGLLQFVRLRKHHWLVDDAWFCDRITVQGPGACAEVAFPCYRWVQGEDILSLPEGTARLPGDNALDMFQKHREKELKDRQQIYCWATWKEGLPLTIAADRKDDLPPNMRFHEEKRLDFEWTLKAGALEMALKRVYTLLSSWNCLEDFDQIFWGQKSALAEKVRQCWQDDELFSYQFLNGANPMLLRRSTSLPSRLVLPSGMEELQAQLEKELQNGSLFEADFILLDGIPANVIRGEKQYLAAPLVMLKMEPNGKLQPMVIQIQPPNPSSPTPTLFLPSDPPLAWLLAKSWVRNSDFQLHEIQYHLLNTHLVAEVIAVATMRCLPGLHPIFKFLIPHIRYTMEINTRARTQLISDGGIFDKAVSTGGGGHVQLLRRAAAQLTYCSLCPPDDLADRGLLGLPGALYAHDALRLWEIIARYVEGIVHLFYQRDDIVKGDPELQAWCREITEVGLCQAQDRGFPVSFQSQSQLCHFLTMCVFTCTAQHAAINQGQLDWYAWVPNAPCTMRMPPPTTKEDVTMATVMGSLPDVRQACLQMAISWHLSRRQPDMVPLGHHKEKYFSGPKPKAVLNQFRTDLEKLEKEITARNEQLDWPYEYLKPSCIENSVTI
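Purified human 12hLO (150 nM final) in 25 mM Hepes, 0.01% Triton X-100, pH 7.0 was preincubated 15 min at room temperature with compound. Then 40 uM arachidonic acid was added, 30 min. Hydroperoxide was read by Fe-XO absorbance ratio 573/405 nm.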
DT40 TDP1 no CPT – qHTS for Inhibitors of human tyrosyl-DNA phosphodiesterase 1 (TDP1): qHTS in cells in absence of CPT; DT40 Tdp1-/- hTDP1 cells, no CPT, ATP luminescence, 48 h; Potency, µM (top dose mostly 46.2 µM), inactives show at the top dose activity change, negative = growth inhibition, most hits filed as inhibitors; hit rate 15% among 420,000; AID 686978, 2013; note: nearly all actives have a fitted effect of over 55% in size
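Growth kinetics read by CellTiter-Glo luminescence after ≥48 hr at 37 °C. Cells: DT40 Tdp1-/- stably carrying human TDP1, 400 per well, compound exposure in the absence of CPT (DMSO vehicle).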
DT40 TDP1 CPT – growth inhibition of DT40 Tdp1-/-;hTDP1 cells with camptothecin (screen for TDP1 inhibitors); Potency, µM (doses to about 46.2 µM), inactives show at the highest dose activity change, negative = growth inhibition, hits mostly inhibitors; hit rate 12% among 420,000; chicken DT40 Tdp1-/-;hTDP1 cells + 20 nM CPT, ATP luminescence, 48 h; note: nearly all actives have a fitted effect of over 55% in size
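Cell growth measured by CellTiter-Glo luminescence after a minimum 48 h, 37 C compound exposure with 20 nM CPT in Tdp1-knockout DT40 cells stably expressing hTDP1, seeded 400/well; qHTS titration format.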
VP16 counter – counter-screen for ROR gamma inhibitors: Gal4-VP16 reporter | Drosophila S2 Gal4-VP16 UAS-luciferase, luminescence, 20 h | Potency, µM (series often up to 53.6 µM), without a hit: at the top dose activity, negative = inhibition, hits mostly inhibitors | AID 2546 | hit rate 3.5% among 310,000;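 note: Gal4-VP16 expression switched on by copper sulfate through the metallothionein promoter; nearly all actives have a fitted effect of over 50% in size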
* = called active by the depositor; ? = inconclusive; . = no result given; [ ] = dose if it differs, or a comment. Calls come from the whole dose curve; as a rule, active = well fitted curve in the direction sought with a large enough effect; inconclusive = small, poorly fitted or top-dose-only effect, or another doubt; inactive = no such curve, though single readings can be large; an effect the other way counts as inactive or inconclusive. % is set by controls: 0 for no effect and ±100 for the full control effect; potency is the fitted concentration of half-maximal effect.

SMILES	ELG1 DNA repair	RORgamma inh	12-LOX inh	DT40 TDP1 no CPT	DT40 TDP1 CPT	VP16 counter
CCCCCn1nc(C(=O)Nc2ccc(C(C)=O)cc2)c2ccccc2c1=O	.	.	-12%	.	.	.
Cc1ccc(C(C(=O)NC2CCCCC2)N(C(=O)Cc2c[nH]c3ccccc23)c2ccccc2)o1 (centres undefined)	4%	-4%	?	?	?	-14%
O=C(N/N=C(\c1ccccc1)c1cccnc1)c1ccc(O)cc1	-4%	12%	-9%	13%	-17%	7%
OC(c1ccc(Cl)c(F)c1)c1ncc(-c2ccccc2C(F)(F)F)[nH]1 (centres undefined)	.	.	-2%	?	?	.
CCOC(=O)C(N)c1c(C)nn(-c2cccc(C(F)(F)F)c2)c1C (centres undefined)	.	.	-41%	.	.	.
Cc1sc(NC(=O)C(Cc2ccccc2)Cc2ccccc2)c(C#N)c1C	.	.	3%	.	.	.
CCOC(=O)C1=C(C2=CCCCC2)c2ccc(OC)cc2N(S(=O)(=O)C(F)(F)F)C1C(=O)OCC (centres undefined)	-20%	.	.	2.3µM*	5.8µM*	.
COc1ccc(C(=O)C2CC(=O)Nc3c2c(C)nn3-c2ccc(C)c(C)c2)cc1 (centres undefined)	.	.	41%	.	.	.
O=C1C(Cl)=C(N2CCCCC2)C(=O)N1c1ccccc1Cl	12%	-15%	-14%	-24%	?	-2%
CCOCCn1c(CN2CCc3ccccc3C2)nc2c1c(=O)n(C)c(=O)n2C	?	4%	26%	10µM*	23µM*	1%
CCCc1cc(=O)n2[nH]c(NC(=O)C3CCCCC3)nc2n1	.	.	-49%	.	.	.
COc1cccc(N2CCN(C(=O)c3cn(Cc4ccccc4)nc3-c3cccnc3)CC2)c1	-4%	.	0%	2.1µM*	2.6µM*	.
O=C(Nc1cccc(F)c1)C1CCN(c2nc3ccccc3nc2C(F)(F)F)CC1	.	.	?	16µM*	18µM*	.
CCCCN(CCCC)CCCNC(=O)c1cc(-c2ccc(Cl)s2)nc2ccccc12	.	.	?	15µM*	13µM*	.
CCOc1ccc(-c2nc(CSCC(=O)NCCc3ccccc3)c(C)o2)cc1	.	.	7%	18µM*	?	.
COc1cccc(N2CCN(C(=O)c3cc(C)oc3C)CC2)c1	-11%	.	-9%	13µM*	12µM*	.
Cc1ccc(/C=C/C(=O)O)cc1Cl	.	.	-37%	.	.	.
Cc1nc(NC(=S)NC(=O)COc2ccc(Cl)cc2)ccc1Br	18%	-35%	-6%	?	?	-6%
Cc1ccc(C)c(C(=O)N2CCC(c3n[nH]c(=O)n3-c3ccccc3)CC2)c1	.	.	-8%	.	.	.
O=C(c1ccnc(CC2CC(=O)N(c3ccccc3)C2)c1)N1CCCCC1 (centres undefined)	.	.	14%	.	.	.
CCCCNC(=O)[C@@](CC)(ONc1ccccc1C(F)(F)F)c1cccc2ccccc12	-2%	.	-13%	?	15µM*	.
Cc1ccc(NS(=O)(=O)c2cccc(C(=O)N3CCCCCC3)c2)cc1	-12%	.	-20%	21µM*	?	.
CN(CC1CCOC1)C(=O)Nc1c(F)cccc1F (centres undefined)	.	.	44%	.	.	.
O=S(=O)(c1ccccc1)c1nc(-c2ccc(F)cc2)oc1N1CCCCCC1	.	.	-27%	15µM*	18µM*	.
CC(C)Oc1nc(-c2ccccc2Cl)nc2ccccc12	8%	26%	-6%	15µM*	?	-8%
SMILES	ELG1 DNA repair	RORgamma inh	12-LOX inh	DT40 TDP1 no CPT	DT40 TDP1 CPT	VP16 counter
COc1ccc(/C(O)=C2\C(=O)C(=O)NC2c2ccc(Cl)cc2)cc1F (centres undefined)	.	.	11µM*	.	.	.
Cc1ccc(-c2[nH]c3ccccc3c2SCCNC(=O)c2ccc(S(=O)(=O)N(C)C)cc2)cc1	.	.	-28%	5.8µM*	5.8µM*	.
Cc1ccc(C(OCC(O)CN2CCCCC2)c2ccccc2)cc1 (centres undefined)	-1%	-17%	-21%	23µM*	1%	2%
N#CC1(C(=O)Nc2cnc3ccccc3c2)CCCC1	.	.	-7%	.	.	.
Cc1ccc(NC(=O)CN(C)C(=O)C2CCN(c3ccc(C(F)(F)F)cn3)CC2)cc1	.	.	6%	.	.	.
COc1cc(OC)nc(N2C[C@H]3OC(=O)N(CCN4CCCCC4)[C@H]3C2)n1	.	.	-19%	.	.	.
Cc1ccc(CN2CCCn3nc(C(=O)NCc4ccc(N(C)C)cc4)cc3C2=O)cc1	.	.	5%	13µM*	?	.
O=C(CSC1=N/C(=C/c2ccc(Cl)c(Cl)c2)C(=O)N1c1ccccc1F)NC1CC1	?	?	-19%	16µM*	16µM*	-1%
COc1ccc(F)cc1CN1CCN(CC(=O)Nc2ccccc2C(=O)NC2CC2)CC1	10µM*	.	6%	?	?	.
CCOc1ccc(-c2cn3c(n2)sc2cc(C(=O)NCCc4ccc(OC)cc4OC)ccc23)cc1	.	.	-3%	?	-21%	.
O=C(N/N=C/c1ccc(N2CCCCC2)o1)c1ccccc1[N+](=O)[O-]	-6%	?	?	?	?	8.9µM*
Clc1ccc(CSc2nncn2-c2ccc3c(c2)OCCO3)cc1	-9%	-1%	75%	5.8µM*	2.6µM*	0%
CC(C)c1cc(-c2n[nH]c(=S)n2Cc2ccccc2)cs1	5%	0.56µM*	?	?	-6%	?
COc1ccc(C2c3ccc4ccccc4c3Oc3ncn(CCO)c(=N)c32)cc1OC (centres undefined)	1%	?	.	21µM*	23µM*	-20%
CCOc1ccccc1Oc1coc2cc(OCC(=O)N3CCCCCC3)ccc2c1=O	.	.	-14%	.	.	.
CCOC(=O)c1c(C)[nH]c(C(=O)OCC(=O)NCc2ccc(OC)c(OC)c2)c1C	?	.	-16%	18µM*	8.2µM*	.
COc1cc(OC)c(NC(=O)Nc2nnc(N(C)C3CCCCC3)s2)cc1Cl	.	.	?	8.2µM*	21µM*	.
CN1C(=O)CCC2(CNC(=O)c3cccn3C)CCC=C12 (centres undefined)	.	.	49%	.	.	.
COc1cc(OC)cc(-c2nc3ccccc3c(=O)n2OC(=O)c2ccccc2C)c1	?	13µM*	-11%	-26%	?	?
CC1CCC2(CC1)NC(=O)N(CC(=O)Nc1cccc(C(F)(F)F)c1)C2=O (centres undefined)	.	.	17%	.	.	.
COc1cccc(NC(=O)NC[C@H]2O[C@@H](CC(=O)N3CCN(c4ccc(F)cc4)CC3)[C@H](O)[C@@H]2O)c1	.	.	1%	.	.	.
O=C1C(=O)N(CCS(=O)(=O)c2ccccc2)c2ccc(F)cc21	-2%	7%	-18%	?	21µM*	14%
